Compounds without any hit were thinned out: in the full panel of roughly 83,000, 20% have a hit.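 Compound tested at a single concentration for 48 hours in 96-well plates; a percent growth value below 10 was scored as active.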 The source made the active and inactive calls.
What follows are molecules tested on NCI-H522 lung (assay: NCI-60 one-dose screen, 48 h (100 = growth as untreated, 0 = no growth, -100 = all killed)). Details: 10 µM unless noted.

| Structure (SMILES) | growth |
| --- | --- |
| COc1ccc(CNc2ccc3nc(CCC4CCCCC4)[nH]c3c2)cc1 | 67.1% (inactive) |
| CC(C)(C)[C@H](OCc1cn([C@H]2C[C@@H](O)[C@@H](CO)O2)c(=O)[nH]c1=O)c1ccc(C#Cc2ccccc2)cc1[N+](=O)[O-] | 45% (inactive) |
| N#C/C(=C\c1cccc2cnccc12)N1N=NC2C=CC=CC21 (centres undefined) | 14.1% (inactive) |
| Cc1c2cnccc2c(C)c2c1c1cc(C(=O)O)ccc1n2C | -47.8% (active) |
| COCCn1cc(-c2nc(-c3cc4cccnc4n3C)cs2)c2cc(OC)ccc21 | 41.9% (inactive) |
| Cc1ccc(S(=O)(=O)N(CCC(=O)O)c2ccccc2)cc1 | 109% (inactive) |
| C=CN(C(=O)N1CCN(c2cc3c(cc2F)c(=O)c(C(=O)O)cn3C2CC2)CC1)c1nc(-c2ccc(C)cc2)cs1 | 5.65% (active) |
| CCOC(=O)/C(=C/c1ccc([N+](=O)[O-])cc1)C(=O)c1ccccc1 | -24.7% (active) |
| CC(C)C(=O)Nc1ncc(C(=O)NCCN(Cc2ccccc2)C(=O)c2ccc(S(=O)(=O)Nc3ccccc3)cc2)s1 | 83.6% (inactive) |
| OC1CSSC1Cn1cnc2c(Nc3ccc(F)c(Cl)c3)ncnc21 (centres undefined) | 69.2% (inactive) |
| CCCCCCCCNc1ncnc2c1ncn2Cc1nnc2c3ccccc3c(Cl)nn12 | 52.9% (inactive) |
| CN1C(=O)N(C)C2C1NN=c1s/c(=C\c3ccc(F)cc3)c(=O)n12 (centres undefined) | 2.08% (active) |
| COC(=O)c1cc(-c2cc(OC)c(OC)c(OC)c2)[nH]c1N/N=C/c1c(Cl)cccc1Cl | -45.3% (active) |
| COc1ccc(Nc2nc(Nc3cc(C)[nH]n3)c3cc(OC)c(OC)cc3n2)cc1 | -39.1% [20 µM] (active) |

From PubChem BioAssay (NCI)
